Tests used:
Assay in all cases: log2 ratio of Biotin-Ahx-Ub-VS probe labelling (fragment/DMSO); higher = less target engagement (more negative = stronger competition), active = hit call of the paper (q ≤ 0.05, log2 ratio ≤ -1)
Details in all cases: compound concentration: 200 uM; treatment time: 3 h
USP9X = USP9X (UniProt Q93008)
Procedure, shortened: (§1)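 Labelled DUBs from HEK293T lysate were NeutrAvidin-enriched, digested with LysC and trypsin, and run by diaPASEF LC-MS/MS. Before that, each 495 µg sample in Tris/CHAPS/IGEPAL buffer with protease inhibitors was treated in triplicate with fragment at 200 µM or vehicle for 3 h, then with Biotin-Ahx-Ub-VS at 0.5 µM final for 1 h. Values are average log2 ratios of fragment over vehicle by unpaired t-test, based on global-median-normalised Spectronaut label-free quantities from proteins with ≥2 unique peptides.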

UniProt O00487 = biological target: UniProt O00487
Chain of UniProt O00487 (O00487 whole entry): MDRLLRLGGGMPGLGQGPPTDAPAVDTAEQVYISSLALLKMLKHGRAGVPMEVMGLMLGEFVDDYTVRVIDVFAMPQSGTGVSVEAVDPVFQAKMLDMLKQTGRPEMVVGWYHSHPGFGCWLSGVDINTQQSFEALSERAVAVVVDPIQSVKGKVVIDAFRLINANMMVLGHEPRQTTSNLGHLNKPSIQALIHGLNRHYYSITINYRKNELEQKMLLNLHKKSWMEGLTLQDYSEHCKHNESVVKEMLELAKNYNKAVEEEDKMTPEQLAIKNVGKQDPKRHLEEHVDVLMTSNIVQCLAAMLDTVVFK
Procedure, shortened: as §1

UniProt O00507 = biological target: UniProt O00507
Chain of UniProt O00507 (O00507 whole entry): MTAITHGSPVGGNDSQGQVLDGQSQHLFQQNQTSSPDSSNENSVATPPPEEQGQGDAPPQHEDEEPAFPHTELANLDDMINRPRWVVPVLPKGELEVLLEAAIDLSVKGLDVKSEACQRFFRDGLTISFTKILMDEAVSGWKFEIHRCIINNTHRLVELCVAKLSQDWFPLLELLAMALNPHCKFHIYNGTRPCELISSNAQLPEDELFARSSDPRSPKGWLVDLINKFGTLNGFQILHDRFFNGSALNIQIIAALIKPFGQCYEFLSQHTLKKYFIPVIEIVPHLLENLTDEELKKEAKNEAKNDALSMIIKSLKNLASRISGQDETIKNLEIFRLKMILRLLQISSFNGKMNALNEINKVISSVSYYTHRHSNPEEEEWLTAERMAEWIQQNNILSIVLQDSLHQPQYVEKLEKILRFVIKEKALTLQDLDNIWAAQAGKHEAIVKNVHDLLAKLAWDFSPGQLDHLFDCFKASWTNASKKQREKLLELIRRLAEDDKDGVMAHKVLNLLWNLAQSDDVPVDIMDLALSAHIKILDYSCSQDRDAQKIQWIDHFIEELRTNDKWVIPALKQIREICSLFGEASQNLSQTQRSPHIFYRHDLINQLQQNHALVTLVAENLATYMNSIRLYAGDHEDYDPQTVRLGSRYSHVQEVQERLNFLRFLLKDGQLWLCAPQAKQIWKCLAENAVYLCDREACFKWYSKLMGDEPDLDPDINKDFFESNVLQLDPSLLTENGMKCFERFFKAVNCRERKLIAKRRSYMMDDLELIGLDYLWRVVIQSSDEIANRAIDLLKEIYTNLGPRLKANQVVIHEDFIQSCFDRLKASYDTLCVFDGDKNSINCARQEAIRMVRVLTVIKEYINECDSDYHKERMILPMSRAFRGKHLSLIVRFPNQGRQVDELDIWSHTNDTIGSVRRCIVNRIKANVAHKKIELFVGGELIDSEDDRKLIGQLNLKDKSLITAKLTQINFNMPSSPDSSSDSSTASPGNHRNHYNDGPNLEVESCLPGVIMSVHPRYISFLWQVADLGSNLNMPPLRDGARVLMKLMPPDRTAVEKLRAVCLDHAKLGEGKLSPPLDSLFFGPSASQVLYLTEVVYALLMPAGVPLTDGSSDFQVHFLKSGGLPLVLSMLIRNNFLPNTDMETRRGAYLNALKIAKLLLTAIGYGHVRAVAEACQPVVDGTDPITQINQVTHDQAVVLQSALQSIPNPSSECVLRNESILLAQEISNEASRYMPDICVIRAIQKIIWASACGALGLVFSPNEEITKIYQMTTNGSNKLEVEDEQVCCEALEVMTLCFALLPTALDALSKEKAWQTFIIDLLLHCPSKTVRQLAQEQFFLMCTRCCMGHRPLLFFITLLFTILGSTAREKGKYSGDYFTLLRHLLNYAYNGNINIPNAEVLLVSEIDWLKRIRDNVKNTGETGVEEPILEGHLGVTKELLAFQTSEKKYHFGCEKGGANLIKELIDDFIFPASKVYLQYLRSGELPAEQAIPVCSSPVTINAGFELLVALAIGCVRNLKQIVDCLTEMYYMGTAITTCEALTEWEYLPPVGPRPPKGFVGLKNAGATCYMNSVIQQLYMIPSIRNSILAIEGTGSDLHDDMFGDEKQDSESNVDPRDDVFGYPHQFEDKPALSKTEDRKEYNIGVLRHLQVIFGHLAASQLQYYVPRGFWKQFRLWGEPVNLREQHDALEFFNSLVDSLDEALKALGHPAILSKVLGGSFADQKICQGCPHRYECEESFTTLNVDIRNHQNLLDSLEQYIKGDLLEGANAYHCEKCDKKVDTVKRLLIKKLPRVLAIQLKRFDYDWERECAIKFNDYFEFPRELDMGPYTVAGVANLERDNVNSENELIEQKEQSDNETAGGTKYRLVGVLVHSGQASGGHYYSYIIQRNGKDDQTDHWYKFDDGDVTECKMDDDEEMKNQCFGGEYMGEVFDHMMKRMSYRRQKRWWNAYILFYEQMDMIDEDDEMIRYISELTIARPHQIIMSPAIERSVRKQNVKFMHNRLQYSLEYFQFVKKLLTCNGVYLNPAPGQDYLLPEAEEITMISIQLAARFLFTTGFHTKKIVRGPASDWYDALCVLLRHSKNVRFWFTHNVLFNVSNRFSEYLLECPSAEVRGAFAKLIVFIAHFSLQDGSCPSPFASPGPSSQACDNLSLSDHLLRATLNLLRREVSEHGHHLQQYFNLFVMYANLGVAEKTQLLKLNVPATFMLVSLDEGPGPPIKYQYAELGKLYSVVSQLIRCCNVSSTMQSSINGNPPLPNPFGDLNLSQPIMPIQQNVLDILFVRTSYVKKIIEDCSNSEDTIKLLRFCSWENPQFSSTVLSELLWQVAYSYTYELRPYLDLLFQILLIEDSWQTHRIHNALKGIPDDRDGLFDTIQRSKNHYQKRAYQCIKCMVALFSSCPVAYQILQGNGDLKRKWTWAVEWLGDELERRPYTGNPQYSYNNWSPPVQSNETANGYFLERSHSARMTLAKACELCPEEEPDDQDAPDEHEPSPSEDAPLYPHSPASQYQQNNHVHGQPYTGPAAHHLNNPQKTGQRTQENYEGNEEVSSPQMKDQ
Procedure, shortened: as §1

UniProt P51784 = biological target: UniProt P51784
Chain of UniProt P51784 (P51784 whole entry): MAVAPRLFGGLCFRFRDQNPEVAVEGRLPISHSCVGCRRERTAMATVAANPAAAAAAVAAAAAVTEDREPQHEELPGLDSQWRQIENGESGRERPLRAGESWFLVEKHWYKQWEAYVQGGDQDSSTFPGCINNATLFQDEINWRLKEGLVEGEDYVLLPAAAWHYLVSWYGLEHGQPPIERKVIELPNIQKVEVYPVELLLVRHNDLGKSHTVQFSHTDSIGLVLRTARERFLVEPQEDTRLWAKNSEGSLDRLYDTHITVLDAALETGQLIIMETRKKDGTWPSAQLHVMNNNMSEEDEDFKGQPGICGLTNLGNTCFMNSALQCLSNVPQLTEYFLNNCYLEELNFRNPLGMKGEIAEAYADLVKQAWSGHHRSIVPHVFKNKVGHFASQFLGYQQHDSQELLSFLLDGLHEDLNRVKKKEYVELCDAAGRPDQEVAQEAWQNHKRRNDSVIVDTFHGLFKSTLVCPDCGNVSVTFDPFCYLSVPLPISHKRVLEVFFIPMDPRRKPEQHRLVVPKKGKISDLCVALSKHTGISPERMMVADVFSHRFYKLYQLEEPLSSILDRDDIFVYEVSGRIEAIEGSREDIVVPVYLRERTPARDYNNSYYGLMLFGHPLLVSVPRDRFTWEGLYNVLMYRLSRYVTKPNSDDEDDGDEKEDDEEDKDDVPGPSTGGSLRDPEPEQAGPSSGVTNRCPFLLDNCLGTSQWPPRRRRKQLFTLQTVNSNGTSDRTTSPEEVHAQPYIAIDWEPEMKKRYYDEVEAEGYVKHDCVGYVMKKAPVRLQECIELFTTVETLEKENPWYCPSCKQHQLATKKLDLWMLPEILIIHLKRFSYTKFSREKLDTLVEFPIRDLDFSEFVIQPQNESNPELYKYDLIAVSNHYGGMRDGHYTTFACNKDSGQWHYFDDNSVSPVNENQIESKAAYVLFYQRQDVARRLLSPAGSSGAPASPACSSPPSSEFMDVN
Procedure, shortened: as §1

UniProt Q5T2D3 = biological target: T1, UniProt Q5T2D3
T1 sequence (whole entry): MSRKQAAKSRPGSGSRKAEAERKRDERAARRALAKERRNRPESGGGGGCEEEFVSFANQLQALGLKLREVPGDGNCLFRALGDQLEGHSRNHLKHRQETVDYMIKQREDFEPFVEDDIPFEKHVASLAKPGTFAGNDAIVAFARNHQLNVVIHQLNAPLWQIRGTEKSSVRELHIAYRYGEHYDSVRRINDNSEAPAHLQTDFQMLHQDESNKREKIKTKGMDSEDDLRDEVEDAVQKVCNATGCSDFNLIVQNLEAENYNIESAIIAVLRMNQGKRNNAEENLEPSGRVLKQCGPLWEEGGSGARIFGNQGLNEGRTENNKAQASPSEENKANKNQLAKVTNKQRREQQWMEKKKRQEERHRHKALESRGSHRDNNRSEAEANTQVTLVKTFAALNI
Procedure, shortened: as §1

UniProt Q8TE49 = biological target: T2, UniProt Q8TE49
T2 sequence (whole entry): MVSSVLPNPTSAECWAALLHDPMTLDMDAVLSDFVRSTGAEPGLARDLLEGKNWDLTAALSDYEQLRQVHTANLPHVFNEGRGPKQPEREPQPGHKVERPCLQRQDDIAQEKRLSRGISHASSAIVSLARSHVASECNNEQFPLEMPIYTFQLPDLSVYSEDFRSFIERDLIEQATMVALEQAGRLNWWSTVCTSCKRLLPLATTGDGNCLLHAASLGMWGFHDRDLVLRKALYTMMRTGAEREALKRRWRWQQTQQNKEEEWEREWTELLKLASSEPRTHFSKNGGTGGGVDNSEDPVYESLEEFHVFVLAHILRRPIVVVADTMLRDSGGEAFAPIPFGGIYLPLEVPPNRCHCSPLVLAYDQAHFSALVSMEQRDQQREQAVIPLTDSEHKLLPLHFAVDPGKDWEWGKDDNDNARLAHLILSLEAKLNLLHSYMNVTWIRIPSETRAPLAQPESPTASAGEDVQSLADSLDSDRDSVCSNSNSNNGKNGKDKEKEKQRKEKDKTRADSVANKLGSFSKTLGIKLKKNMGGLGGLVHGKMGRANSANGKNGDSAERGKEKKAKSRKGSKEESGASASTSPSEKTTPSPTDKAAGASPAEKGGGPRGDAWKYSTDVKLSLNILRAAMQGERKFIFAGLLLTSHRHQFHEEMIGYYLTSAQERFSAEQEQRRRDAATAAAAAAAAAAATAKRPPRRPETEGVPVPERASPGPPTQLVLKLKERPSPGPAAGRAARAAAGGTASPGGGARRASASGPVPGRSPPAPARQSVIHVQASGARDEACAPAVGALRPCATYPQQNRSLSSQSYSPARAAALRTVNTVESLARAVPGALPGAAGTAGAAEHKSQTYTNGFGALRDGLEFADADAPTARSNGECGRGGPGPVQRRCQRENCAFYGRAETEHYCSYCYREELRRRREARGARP
Procedure, shortened: as §1

UniProt Q9P2H5 = biological target: T3, UniProt Q9P2H5
T3 sequence (whole entry): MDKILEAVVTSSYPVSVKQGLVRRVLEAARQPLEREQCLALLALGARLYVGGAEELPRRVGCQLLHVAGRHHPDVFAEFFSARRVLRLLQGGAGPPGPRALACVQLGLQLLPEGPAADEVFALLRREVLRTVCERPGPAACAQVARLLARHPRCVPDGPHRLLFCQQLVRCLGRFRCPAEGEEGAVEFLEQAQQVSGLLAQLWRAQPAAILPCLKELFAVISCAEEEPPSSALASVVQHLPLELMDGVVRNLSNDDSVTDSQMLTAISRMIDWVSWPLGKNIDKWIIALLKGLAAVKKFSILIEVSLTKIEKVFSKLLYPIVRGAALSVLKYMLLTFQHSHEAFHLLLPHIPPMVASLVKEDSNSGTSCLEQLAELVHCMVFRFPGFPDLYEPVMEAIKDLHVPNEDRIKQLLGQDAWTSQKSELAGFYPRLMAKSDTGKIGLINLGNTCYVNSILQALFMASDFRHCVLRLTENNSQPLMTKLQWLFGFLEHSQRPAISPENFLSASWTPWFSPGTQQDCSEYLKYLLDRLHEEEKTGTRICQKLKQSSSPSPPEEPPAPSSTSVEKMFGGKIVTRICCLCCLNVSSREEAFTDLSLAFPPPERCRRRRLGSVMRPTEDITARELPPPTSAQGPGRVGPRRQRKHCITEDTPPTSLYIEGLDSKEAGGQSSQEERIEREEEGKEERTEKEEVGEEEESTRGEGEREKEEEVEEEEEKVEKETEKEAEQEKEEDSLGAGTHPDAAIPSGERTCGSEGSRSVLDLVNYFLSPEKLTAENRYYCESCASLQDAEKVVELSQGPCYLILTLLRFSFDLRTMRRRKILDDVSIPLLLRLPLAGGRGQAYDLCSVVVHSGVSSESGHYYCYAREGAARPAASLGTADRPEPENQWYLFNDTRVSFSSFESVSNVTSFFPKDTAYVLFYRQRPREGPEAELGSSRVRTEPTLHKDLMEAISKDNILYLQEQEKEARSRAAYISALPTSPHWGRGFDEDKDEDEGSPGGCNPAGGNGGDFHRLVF
Procedure, shortened: as §1

UniProt Q9UGI0 = biological target: T4, UniProt Q9UGI0
T4 sequence (whole entry): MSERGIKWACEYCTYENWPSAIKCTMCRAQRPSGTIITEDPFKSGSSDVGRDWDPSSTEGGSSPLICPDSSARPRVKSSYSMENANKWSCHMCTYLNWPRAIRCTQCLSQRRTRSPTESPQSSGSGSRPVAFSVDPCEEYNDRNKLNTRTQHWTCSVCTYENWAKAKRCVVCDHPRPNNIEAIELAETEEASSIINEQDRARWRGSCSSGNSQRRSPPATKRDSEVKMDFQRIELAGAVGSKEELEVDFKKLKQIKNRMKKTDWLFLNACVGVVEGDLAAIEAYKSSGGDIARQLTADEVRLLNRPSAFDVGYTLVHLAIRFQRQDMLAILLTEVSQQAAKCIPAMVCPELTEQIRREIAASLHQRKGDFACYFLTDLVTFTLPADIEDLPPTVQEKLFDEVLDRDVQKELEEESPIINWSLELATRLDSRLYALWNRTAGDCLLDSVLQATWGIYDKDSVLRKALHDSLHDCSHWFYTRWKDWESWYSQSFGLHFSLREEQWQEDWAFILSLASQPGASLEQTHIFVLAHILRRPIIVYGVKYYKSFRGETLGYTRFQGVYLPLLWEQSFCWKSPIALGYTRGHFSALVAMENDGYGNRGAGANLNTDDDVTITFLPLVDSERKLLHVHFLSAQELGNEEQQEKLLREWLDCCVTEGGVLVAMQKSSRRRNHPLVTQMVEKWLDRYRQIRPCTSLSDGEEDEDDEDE
Procedure, shortened: as §1

YOD1 = biological target: T5, YOD1 (UniProt Q5VVQ6)
T5 sequence (whole entry): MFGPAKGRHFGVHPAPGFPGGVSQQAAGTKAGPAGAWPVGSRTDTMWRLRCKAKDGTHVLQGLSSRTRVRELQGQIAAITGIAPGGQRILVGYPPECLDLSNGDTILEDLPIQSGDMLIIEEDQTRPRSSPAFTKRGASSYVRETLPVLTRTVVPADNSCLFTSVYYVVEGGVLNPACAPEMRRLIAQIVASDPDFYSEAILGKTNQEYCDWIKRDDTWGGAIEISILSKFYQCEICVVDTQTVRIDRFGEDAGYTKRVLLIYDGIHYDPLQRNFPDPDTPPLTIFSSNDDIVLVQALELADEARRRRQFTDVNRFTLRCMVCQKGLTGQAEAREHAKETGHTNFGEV
Procedure, shortened: as §1

Measured: log2 ratio of Biotin-Ahx-Ub-VS probe labelling

CCCn1nccc1NC(=O)CCl
active: UniProt Q8TE49 -1.02
inactive: USP9X -0.239 | UniProt O00487 -0.102 | UniProt O00507 -0.381 | UniProt P51784 -0.0768 | UniProt Q5T2D3 -0.0284 | UniProt Q9P2H5 -0.452 | UniProt Q9UGI0 -0.251 | YOD1 -0.159

Source: the supplement of paper PMC11732987, “Enantioselective OTUD7B fragment discovery through chemoproteomics screening and high-throughput optimisation” (Communications Chemistry, 2025)
